This is a sample that favours compounds with a hit; in the whole collection about 5.7% have one here.
DAX1 inh-1 = DAX1 (NR0B1) inhibition, primary screen. HEK293T StAR-luciferase reporter, SF-1/DAX-1 repression relief. inhibition, % at 6.8 µM. 370,000 compounds, 1.1% hits. AID 652010;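 active means inhibition above the mean over all tested compounds plus 3 SD, cut at about 3.6% in these data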;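 further: 0% = DAX-1 cells with DMSO and 100% = cells lacking DAX-1 with DMSO; higher inhibition means more luminescence from relief of DAX-1 repression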
hgDAF12 agonist = hgDAF-12 agonism, primary luciferase screen; HEK293 GAL4-hgDAF12 UAS-luciferase reporter, agonist luminescence; normalized to butyrate control; activation, % at 6.8 µM; AID 687014; 370,000 compounds, 1.8% hits;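 active means activation above a cutoff set at the mean of all screened compounds plus 3 SD, cut at about 10% in these data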;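 further: 0% = DMSO wells and 100% = sodium butyrate wells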
AHR activator = activators of human aryl hydrocarbon receptor; AID 2796; P35869; activation, % at 5 µM; AHR-responsive luciferase reporter cells, luminescence; 320,000 compounds, 2.5% hits; in the data active means activation above about 47%;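 further: 0% = vehicle wells and 100% = reference agonist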
Target sequence (P35869 whole entry, looked up): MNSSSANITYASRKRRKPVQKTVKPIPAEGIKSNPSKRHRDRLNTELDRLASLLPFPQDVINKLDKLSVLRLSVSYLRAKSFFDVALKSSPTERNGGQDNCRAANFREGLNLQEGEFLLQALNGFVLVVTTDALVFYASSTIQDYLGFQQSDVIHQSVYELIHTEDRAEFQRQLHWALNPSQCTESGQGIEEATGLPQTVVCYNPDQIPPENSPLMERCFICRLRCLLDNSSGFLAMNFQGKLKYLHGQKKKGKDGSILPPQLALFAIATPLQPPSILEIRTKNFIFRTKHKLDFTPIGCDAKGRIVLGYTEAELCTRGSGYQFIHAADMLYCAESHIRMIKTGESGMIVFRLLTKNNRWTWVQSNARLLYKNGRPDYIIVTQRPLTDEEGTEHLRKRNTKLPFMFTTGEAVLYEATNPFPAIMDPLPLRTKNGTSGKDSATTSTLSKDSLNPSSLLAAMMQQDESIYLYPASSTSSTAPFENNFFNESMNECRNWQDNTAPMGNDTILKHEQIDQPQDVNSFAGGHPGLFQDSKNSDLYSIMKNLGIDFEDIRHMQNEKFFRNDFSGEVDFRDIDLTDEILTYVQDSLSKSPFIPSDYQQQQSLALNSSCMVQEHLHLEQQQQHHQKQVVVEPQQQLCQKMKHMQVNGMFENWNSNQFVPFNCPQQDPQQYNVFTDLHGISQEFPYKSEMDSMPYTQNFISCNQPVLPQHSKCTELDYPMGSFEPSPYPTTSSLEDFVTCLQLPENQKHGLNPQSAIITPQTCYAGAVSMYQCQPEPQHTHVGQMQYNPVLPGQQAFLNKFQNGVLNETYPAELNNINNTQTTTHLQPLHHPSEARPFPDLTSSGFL
ssDAF-12 act = activates DAF-12 receptor from parasite S. stercoralis. 370,000 compounds, 1% hits. activation, % at 6.8 µM. HEK293 ssDAF-12/GRIP1 lit1-tk-luc reporter, luminescence; % of 3 µM dafachronic acid response. AID 652126;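 active means activation above the mean over all tested compounds plus 3 SD, cut at about 0.9% in these data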;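 further: 0% = DMSO-only wells and 100% = 3 µM delta7-dafachronic acid wells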
hcDAF12 agonist = activates DAF-12 receptor from parasite H. contortus; activation, % at 6.8 µM; AID 652067; HEK293 hcDAF-12 lit1-tk-luc reporter, luminescence; 0% DMSO, 100% Δ7-dafachronic acid; 370,000 compounds, 1.4% hits;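 active means activation above the mean of all tested compounds plus 3 SD, cut at about 5.5% in these data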;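 further: 100% = response to 3 µM Δ7-dafachronic acid high control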
DAX1 inh-2 = inhibitors of human orphan nuclear receptor DAX1 (NR0B1); P51843; 340,000 compounds, 0.99% hits; HEK293 Gal4-DAX1 luciferase reporter, luminescence; inhibition, % at 6.75 µM;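 active means inhibition above the mean over all tested compounds plus 3 SD, cut at about 4.2% in these data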;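 further: 0% = DAX1-transfected cells with DMSO and 100% = empty-vector control cells with DMSO; inhibition shows as a rise in luminescence from relieved DAX1 repression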
* = called active by the depositor; nt = not tested or not shown.

SMILES	DAX1 inh-1	hgDAF12 agonist	AHR activator	ssDAF-12 act	hcDAF12 agonist	DAX1 inh-2
C(=NN1CCCCCC1)c1ccc2c(c1)OCO2	0.9	6.3	nt	-0.2	2.1	4.3*
C=CCNc1nc(Cl)nc(Nc2ccc(OC)cc2)n1	1.8	3.7	18.4	1.3*	1.7	0.6
Cc1cccc(Cl)c1NC(=O)NCCCN1CCOCC1	0.0	-1.9	nt	-0.5	-0.3	nt
CC(NC(=O)c1ccc(C(=O)c2ccccc2)cc1)c1ccc(S(N)(=O)=O)cc1 (configuration not stated)	-1.4	0.9	nt	-1.3	-1.4	-0.5
CCOc1ccccc1NC(=O)c1cc(SC)ccc1Cl	-0.7	-3.2	72.4*	-1.6	-1.8	-1.8
CC(/C=C/C(=O)c1ccc(C)cc1)=C\c1ccccc1	1.1	4.4	63.6*	-0.1	4.1	5.3*
COc1cc2c(C(=O)N3CCOCC3)c(CSc3ccccc3)n(C)c2cc1Br	-0.6	-3.4	-2.0	-1.6	0.4	-1.4
CCOC(=O)C1(CCOc2ccccc2)CCN(Cc2ccc(-n3cccn3)cc2)CC1	-1.9	-2.4	-1.6	-2.4	-3.1	-2.6
S=C(NN=Cc1ccc2c(c1)OCO2)NN=Cc1ccc2c(c1)OCO2	-1.4	-0.7	nt	-1.4	1.6	0.4
COC(=O)C1=C(C)N(C)C(=NCc2ccc(OC)cc2)NC1c1ccc(Cl)cc1 (configuration not stated)	-1.2	1.0	nt	-1.5	2.1	nt
Cc1ccnc(NC(=O)CNC(=O)c2ccco2)c1	3.8*	1.3	2.4	-0.4	0.0	0.3
O=C(Cn1cc(C(F)(F)F)ccc1=O)N1CCCc2ccccc21	-0.6	-1.1	-1.1	0.2	0.7	-0.4
CCC(C)n1c(=N)c(C#N)cc2c(=O)n3ccccc3nc21 (configuration not stated)	-0.1	0.4	1.7	-1.2	-1.4	0.0
CC(C)(C)C(=O)Nc1cccc(-c2cc(-c3c(Cl)cccc3Cl)no2)c1	-0.7	-1.6	1.5	-2.3	-1.3	-2.2
Cc1nnc(NC(=O)CSc2nccn2Cc2ccccc2)s1	-1.5	0.2	-3.6	-1.0	-0.7	2.5
C#CCNC(=O)C[C@H]1C[C@@]2(C(=O)OC)C(=C[C@H](C(C)C)O[C@@H]2C2CC2)N(Cc2ccc3c(c2)OCO3)C1=O	-0.3	4.3	nt	-0.9	-0.9	nt
c1ccc(-c2nnc(NC3=NCCC3)o2)cc1	4.1*	9.9	9.4	-0.3	4.7	-0.5
O=C(Nc1cccnc1Oc1ccc(Cl)cc1)c1cccc2ccccc12	0.2	-0.9	6.6	-0.8	0.6	6.0*
CCCCn1cnc2c(oc3ccccc32)c1=O	1.0	12.0*	nt	-0.2	0.1	0.8
Cc1cccc(C)c1NC(=O)CN(C)C(=O)CCC(=O)N1CCOCC1	-0.1	2.2	-2.4	-1.7	-0.5	-1.1
O=C(COc1ccc2c(c1)OCO2)Nc1nncs1	1.0	3.1	69.2*	-0.6	1.3	0.6
CCOC(=O)Nc1nnc(/C=C/c2ccc(OC)cc2)s1	0.7	1.1	74.3*	-1.0	-1.1	-0.4
O=C(C1CCCN1C(=O)c1cccs1)N1CCc2ccccc21 (configuration not stated)	0.2	0.6	18.1	-0.1	6.0*	-1.2
O=C(NCC(=O)N1CCN(c2ccccc2)CC1)c1ccccc1	-0.1	1.7	5.6	-1.2	2.2	1.2
Cc1cc(C)cc(NC(=O)c2cc3c(=O)n4ccccc4nc3s2)c1	0.2	0.7	-15.1	-1.1	-1.6	-1.5
SMILES	DAX1 inh-1	hgDAF12 agonist	AHR activator	ssDAF-12 act	hcDAF12 agonist	DAX1 inh-2
CCn1c(SCC(=O)Nc2nc(-c3ccc(C)cc3)cs2)nnc1-c1ccccc1	0.6	0.6	3.9	-1.7	0.7	-0.2
O=C(CNC(=O)c1ccco1)Nc1ccc(N2CCCCCC2)cc1	0.9	10.0	7.0	-1.1	0.1	4.7*
Cc1cc(Nc2cnc3ccccc3n2)n(-c2ccccc2)n1	-1.1	0.2	10.0	1.9*	4.4	0.3
CCOc1cc(/C=C2\CCCC(C(=O)C(F)(F)F)=C2O)ccc1O	3.7*	6.7	4.9	-0.9	-0.7	1.1
Cc1cc(C)c(C(CC(=O)c2cccs2)C(C#N)C#N)c(C)c1 (configuration not stated)	0.8	2.8	58.1*	-1.0	-0.1	-1.1
CC(C)CN(C(=O)C(C)N1C(=O)c2ccccc2C1=O)c1c(N)n(Cc2ccccc2)c(=O)[nH]c1=O (configuration not stated)	-0.5	1.0	3.8	-0.6	-0.8	1.0
CC(C)(C)c1ccc(C(=O)Nc2cccc(S(=O)(=O)NC3=NCCC3)c2)cc1	4.0*	7.8	3.5	-1.1	2.9	0.1
CCOC(=O)c1[nH]c2ccccc2c1NC(=S)Nc1cccc(C)c1	-0.7	-1.1	72.4*	0.5	5.8*	4.0
CC(=O)c1ccccc1OCCOc1ncnc2sccc12	0.9	11.1*	6.2	-1.9	2.4	-0.3
Nc1nc(CN2CCCCCC2)nc(Nc2ccccc2)n1	-0.6	0.4	7.9	-0.1	-1.0	0.2
Cc1ccc2c(c1)N(C(=O)CCC(=O)Nc1ccccc1Cl)CC(C)O2 (configuration not stated)	-0.8	-1.3	0.8	-1.3	-2.4	-0.1
CC(C)c1ccc(CNC(=O)C2(C)CCCN2C)cc1 (configuration not stated)	-0.3	1.0	nt	-0.9	-0.8	nt
O=C(NC(=S)NCc1cccnc1)c1ccccc1F	0.0	0.5	20.3	-0.5	-1.7	4.1
Cn1nc(-c2ccc(Cl)cc2)c2cc(C(=O)NCCCN3CCOCC3)sc21	nt	nt	55.5*	nt	nt	2.7
CC(C)c1ccc(CNc2ccc3c(c2)ncn3C)cc1	0.5	1.5	63.0*	-0.9	-0.6	0.8
Nn1c(SCc2cccc3ccccc23)nnc1-c1cc(-c2ccc(F)cc2)n[nH]1	-2.4	3.3	nt	-1.3	-2.8	nt
Cc1ccc(Cl)cc1NC(=O)N(C)CCOC(=O)Nc1cccc(Cl)c1	-0.2	-0.9	nt	-1.4	-1.6	nt
CCc1nc2ccc(Cc3ccc4nc(CC)[nH]c4c3)cc2[nH]1	-0.5	0.6	-0.1	-1.8	-2.8	-0.6
CCn1c(C)cc(/C=C2/SC(=O)N(C(C)C(=O)OC)C2=O)c1C (configuration not stated)	0.7	5.7	-5.2	0.4	0.2	0.2
O=C(COc1ccccc1/C=C1\SC(=O)NC1=O)Nc1ccc(F)cc1	0.0	1.5	97.7*	-1.9	-0.8	-0.5

Screening data deposited in PubChem by The Scripps Research Institute Molecular Screening Center.
